± gives the standard deviation.
Experiments:
Conditions in all cases: modulator concentration 10 µM
[1] = tested on: RAW-Dual (murine macrophage reporter line); assay: NF-kB reporter (SEAP) activity fold change vs agonist alone; higher = enhanced NF-kB activity
Method in brief: (§1)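 In 384-well plates holding 50 000 RAW-Dual murine macrophage reporter cells per well, compound at 10 μM final was pre-incubated for 1 hour at 37 °C, after which a PRR agonist was added overnight. Supernatant SEAP read with QUANTI-Blue at 620 nm absorbance reported NF-κB, and Lucia luciferase read with QUANTI-Luc luminescence reported IRF. Fold change values come from dividing each reporter signal by the mean of agonist-only control wells on the same plate, averaged over replicate plates with propagated errors.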

[2] = tested on: RAW-Dual (murine macrophage reporter line); assay: IRF reporter (Lucia luciferase) activity fold change vs agonist alone; higher = enhanced IRF activity
Method in brief: as §1

[3] = tested on: RAW-Dual (murine macrophage reporter line); assay: viability score (confluency relative to resting cells, overnight) (fraction); higher = more viable, active = viable (0.7 or more)
Method in brief: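 Confluency was the readout: RAW-Dual macrophages were imaged with IncuCyte after an overnight exposure to compound at 10 μM final. IncuCyte software produced two masks over all imaged wells. The viability score expresses confluency against resting cells, and both masks had to exceed 70% of resting cells for a compound to meet the cutoff.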

[4] = agonist: CpG ODN 1826 0.5 ug/mL

Structure (SMILES) | NF-kB reporter [1, 4] | NF-kB reporter ([1]; agonist: LPS 0.1 ug/mL) | NF-kB reporter ([1]; agonist: MPLA […]) | IRF reporter ([2]; agonist: 3'3'-cGAMP 10 ug/mL) | IRF reporter ([2]; agonist: LPS 0.1 ug/mL) | IRF reporter ([2]; agonist: MPLA […]) | viability score [3]
CN(C)CCCN(C(=O)Cc1ccc(F)cc1)c1nc2ccc(Cl)cc2s1.Cl | 0.447 ± 0.029 | 0.503 ± 0.079 | 1.08 ± 0.1 | 0.799 ± 0.035 | 0.714 ± 0.066 | 2.19 ± 0.47 | 0.0615 (inactive)
CC(=O)OC(OC(C)=O)c1ccc([N+](=O)[O-])s1 | 0.0633 ± 0.01 | 0.0636 ± 0.0089 | 0.156 ± 0.012 | 0.0166 ± 0.0041 | 0.0362 ± 0.0098 | 0.0457 ± 0.011 | 0.177 (inactive)
COc1ccc(CNS(=O)(=O)c2ccc3ccccc3c2)cc1 | 0.795 ± 0.074 | 0.899 ± 0.079 | 1.13 ± 0.11 | 0.974 ± 0.052 | 1.49 ± 0.11 | 1.7 ± 0.17 | 0.972 (active)
O=C1c2ccc(-c3ccc4c(c3)C(=O)N(CCO)C4=O)cc2C(=O)N1CCO | 0.94 ± 0.078 | 1.03 ± 0.063 | 0.912 ± 0.1 | 0.934 ± 0.048 | 1.33 ± 0.09 | 1.24 ± 0.3 | 1 (active)
NC1CONC1=O (centres undefined) | 1.25 ± 0.3 | 1.09 ± 0.11 | 1 ± 0.082 | 0.937 ± 0.033 | 1.2 ± 0.17 | 1.11 ± 0.12 | 0.991 (active)
O=C1C(Cl)=C(N2CCCCC2)C(=O)N1c1ccc(Cl)c(Cl)c1 | 0.687 ± 0.14 | 1.07 ± 0.084 | 1 ± 0.15 | 0.911 ± 0.047 | 1.09 ± 0.11 | 1.22 ± 0.27 | 1 (active)
CCOc1ccc(CC(=O)N2C3C=CCC2CC3)cc1 (centres undefined) | 0.942 ± 0.1 | 1.09 ± 0.1 | 1.01 ± 0.061 | 1.02 ± 0.047 | 1.22 ± 0.16 | 1.31 ± 0.47 | 0.971 (active)
CC(NC(=O)C1CCN(S(=O)(=O)N2CCCC2)CC1)c1ccc(F)cc1 (centres undefined) | 1.08 ± 0.054 | 1.05 ± 0.082 | 0.928 ± 0.041 | 0.953 ± 0.051 | 1.25 ± 0.085 | 1.09 ± 0.15 | 0.992 (active)
Cc1ccc(C)c(NC(=O)CCN2CCN(C=O)CC2)c1 | 0.822 ± 0.17 | 0.905 ± 0.088 | 0.967 ± 0.079 | 0.962 ± 0.045 | 1.27 ± 0.37 | 1.33 ± 0.18 | 0.979 (active)
CCOCCn1c(N2CCCN(C)CC2)nc2ccccc21 [Prestw-1274] | 0.77 ± 0.17 | 1.24 ± 0.17 | 1.03 ± 0.08 | 1.01 ± 0.027 | 1.19 ± 0.21 | 1.44 ± 0.15 | 0.996 (active)
Cc1cc(=O)[nH]c(=S)[nH]1 | 1.04 ± 0.09 | 1.02 ± 0.11 | 1 ± 0.035 | 0.99 ± 0.073 | 0.969 ± 0.084 | 1.01 ± 0.08 | 1 (active)
OCCN(CCO)CC(O)Cn1c2ccc(Br)cc2c2cc(Br)ccc21 (centres undefined) | 0.301 ± 0.024 | 0.484 ± 0.035 | 0.617 ± 0.06 | 0.742 ± 0.024 | 1.42 ± 0.24 | 1.35 ± 0.15 | 0.94 (active)
Br.O=S(=O)(c1ccc(-c2csc(Nc3ccc(Cl)cc3)n2)cc1)N1CCOCC1 | 0.997 ± 0.09 | 1.09 ± 0.071 | 1.09 ± 0.038 | 0.907 ± 0.17 | 1.11 ± 0.046 | 1.06 ± 0.1 | 0.995 (active)
CN(C(=NS(=O)(=O)c1ccccc1)c1ccccc1)c1ccc(O)cc1 | 1.05 ± 0.19 | 1.39 ± 0.11 | 1.16 ± 0.096 | 0.968 ± 0.063 | 1.2 ± 0.26 | 1.24 ± 0.2 | 1.01 (active)
CN(C)CCS(=O)c1ccccc1 (centres undefined) | 0.955 ± 0.08 | 0.907 ± 0.071 | 1.16 ± 0.21 | 0.983 ± 0.038 | 1.32 ± 0.23 | 1.39 ± 0.27 | 1.04 (active)
CN(C)CCOC(c1ccc(Cl)cc1)c1ccccn1.O=C(O)/C=C\C(=O)O (centres undefined) | 0.87 ± 0.12 | 1.14 ± 0.19 | 0.954 ± 0.073 | 0.752 ± 0.03 | 1.36 ± 0.27 | 1.15 ± 0.12 | 1 (active)
COc1cccc(-c2csc(NC(=O)C3CC3)n2)c1 | 1.16 ± 0.19 | 1.44 ± 0.11 | 1.31 ± 0.17 | 1.19 ± 0.053 | 1.26 ± 0.26 | 1.35 ± 0.14 | 1 (active)
Cc1ccc2sc(NC(=O)c3cccc(N4C(=O)CCC4=O)c3)nc2c1C | 0.946 ± 0.097 | 0.877 ± 0.074 | 1.11 ± 0.12 | 0.939 ± 0.03 | 1.39 ± 0.19 | 1.57 ± 0.21 | 1.02 (active)
Nc1ncnc2c1ncn2[C@@H]1O[C@H](CO)[C@@H](O)[C@@H]1O | 1.15 ± 0.095 | 0.941 ± 0.047 | 1.02 ± 0.053 | 0.953 ± 0.067 | 0.983 ± 0.077 | 1.02 ± 0.12 | 0.991 (active)
O=C(C=Cc1ccco1)Nc1ccc(C(=O)O)cc1NC(=O)C=Cc1ccco1 | 0.691 ± 0.069 | 1.11 ± 0.061 | 0.932 ± 0.056 | 0.884 ± 0.028 | 1.27 ± 0.19 | 0.976 ± 0.27 | 1.02 (active)
CCOc1ccc2oc(-c3ccccc3)c(C(=O)N3CCN(C)CC3)c2c1 | 1.03 ± 0.052 | 1.09 ± 0.087 | 1.03 ± 0.05 | 1.05 ± 0.053 | 1.15 ± 0.13 | 1.26 ± 0.31 | 0.966 (active)
CCN(CC)c1ccc(NC(=O)C(C)(C)C)cc1 | 0.969 ± 0.075 | 1.02 ± 0.075 | 0.98 ± 0.12 | 0.901 ± 0.074 | 1.22 ± 0.17 | 1.36 ± 0.25 | 1.04 (active)
Cc1c(F)cc(C(=O)NC2CC2)cc1-c1ccc(C(=O)NCC(C)(C)C)cn1 | 0.825 ± 0.21 | 0.994 ± 0.05 | 1.01 ± 0.071 | 1.1 ± 0.043 | 0.808 ± 0.18 | 0.932 ± 0.088 | 1 (active)
C=C1C(=O)O[C@@H]2[C@H]3O[C@]3(C)CC/C=C(\C)CC[C@@H]12 [Prestw-550] | 0.314 ± 0.019 | 0.312 ± 0.036 | 0.108 ± 0.0071 | 0.0909 ± 0.0037 | 0.0437 ± 0.0043 | 0.0367 ± 0.005 | 0.495 (inactive)
Cc1nccn1CC1CCc2c(c3ccccc3n2C)C1=O.Cl (centres undefined) | 0.82 ± 0.2 | 0.909 ± 0.28 | 0.84 ± 0.047 | 0.889 ± 0.051 | 1.19 ± 0.23 | 1.22 ± 0.33 | 0.638 (inactive)
O=C(CCn1c(=O)oc2ccccc21)Nc1ccccc1 | 1.03 ± 0.17 | 1.22 ± 0.19 | 0.881 ± 0.08 | 0.969 ± 0.032 | 1.16 ± 0.19 | 1.06 ± 0.13 | 0.998 (active)
N[C@H]1CONC1=O | 1.08 ± 0.13 | 1.06 ± 0.057 | 1.03 ± 0.074 | 1.02 ± 0.1 | 0.957 ± 0.039 | 0.949 ± 0.1 | 1.01 (active)

From the supplement of paper PMC10646978
